# Experimental data: PubChem BioAssay (NCATS)
# Test: qHTS profiling of the MIPE4 collection as inhibitors of Plasmodium falciparum (DD2) proliferation (AID 743345)
# Conditions: P. falciparum Dd2 in erythrocytes, SYBR Green DNA, 72 h; at 28.5 µM (top of the series) unless noted
# Source text: Plasmodium falciparum is a virulent malarial parasite that kills 1-2 million people worldwide each year. Transmitted by mosquitoes, the sporozoite form of the parasite enters the blood stream to infect hepatocytes, where they become merozoites that infect red blood cells (erythrocytes). Within erythrocytes, merozoites begin a […] cycle of growth and division, after which the parasite is released to infect new red blood cells. Gametocytes, which form within erythrocytes as well, circulate in the bloodstream and are ingested by the mosquito, thereby completing the life cycle. To profile malarial isolates for differential chemical responses and to identify inhibitors of malarial growth, an assay that measures P. falciparum growth and replication within erythrocytes was employed. This assay uses a DNA binding fluorescent dye (SYBR Green) to detect parasite DNA following cell lysis. Because mature erythrocytes lack DNA, only Plasmodium-derived DNA is detected.
# The SYBR Green viability assay was adapted from a method described previously (Plouffe et al., 2008). For screening 3 ul culture medium was dispensed into 1536 well black clear bottom plates (Aurora Biotechnologies) using a Multidrop Combi (Thermo Fisher Scientific Inc.), 23 nL compounds in DMSO were added by a pin tool (Kalypsys), and 5 ul of erythrocytes infected with P. falciparum (0.3% parasitemia, 2.5% hematocrit final concentration) were added. The plates were incubated at 37 C in a humidified incubator in 5% CO2 for 72 h, and 2 ul lysis buffer (20 mM Tris HCl, 10 mM EDTA, 0.16% saponin, 1.6% triton X, 10X SYBR Green I supplied as 10,000X […] by Invitrogen) was added to each well. The plates were mixed for 25 sec with gentle shaking and incubated overnight at room temperature in the dark. The following morning, fluorescence intensity at 485(14) nm excitation and 535(25) nm emission wavelengths was measured on an EnVision (Perkin Elmer) plate reader. Plate reads were normalized relative to the control inhibitor (0.29 uM artemisinin) and vehicle (DMSO) wells present on each plate and then corrected by an algorithm using vehicle-only control plates at the beginning and end of the compound plate stack.
row,SMILES,"parasite growth remaining, % of DMSO control (lower = more inhibition)"
1,C[C@]12CC[C@H]3[C@@H](CCC4=CC(=O)CC[C@@]43C)[C@H]1CC[C@H]2O,90.8%
2,CC(C)(C)c1[nH]cnc1C=c1[nH]c(=O)c(=Cc2ccccc2)[nH]c1=O,41.8% [at 57.5 µM]
3,c1ccc(CCCN2CCN(CCOC(c3ccccc3)c3ccccc3)CC2)cc1,25.6%
4,CC[C@H](CO)Nc1nc(NCc2ccccc2)c2ncn(C(C)C)c2n1,67.6%
5,O=c1[nH]c2ccc(Cl)cc2c(N[C@@H]2CN3CCC2CC3)c1-c1nc2ccccc2[nH]1,5.74%
6,O=C(N[C@H]1CN2CCC1CC2)c1ccc(Cl)cc1,82.1%
7,CC(=O)Nc1ccc(OC[C@](C)(O)C(=O)Nc2ccc([N+](=O)[O-])c(C(F)(F)F)c2)cc1,88.6%
8,O=C(Oc1ccc([N+](=O)[O-])cc1)N1CCC(C(O)(c2ccc3c(c2)OCO3)c2ccc3c(c2)OCO3)CC1,78.9%
9,C1=C2CCCN[C@H]2[C@@H]2C[C@H]1[C@@H]1CCCCN1C2,84.7%
10,Clc1ccccc1C(c1ccccc1)(c1ccccc1)n1cccn1,34.8%
11,O=C(Nc1ccncc1)C(=O)c1cn(Cc2ccc(Cl)cc2)c2ccccc12,85.2%
12,Cc1ccccc1-n1c(Cn2ncc3c(N)ncnc32)nc2cccc(C)c2c1=O,94.1%
13,O=c1cccc2n1CC1CNC[C@H]2C1,90.9%
14,c1cc2c(cc1[C@H]1OC[C@H]3[C@H]1CO[C@H]3c1ccc3c(c1)OCO3)OCO2,91.9%
15,Cn1cncc1[C@@](N)(c1ccc(Cl)cc1)c1ccc2c(c1)c(-c1cccc(Cl)c1)cc(=O)n2C,33.3%
16,COc1ccc2c(c1)[C@]13CCCCC1C(C2)N(C)CC3 (stereo not given in full),85.3%
17,Cc1c(C(=O)Nc2cccc(C(F)(F)F)c2)cc(-c2ccccc2)n1CCCN1CCOCC1,69.6%
18,CCNC(=O)C[C@@H]1N=C(c2ccc(Cl)cc2)c2cc(OC)ccc2-n2c(C)nnc21,106%
19,CC(=Cc1csc(C)n1)[C@@H]1C[C@H]2O[C@@H]2CCC[C@H](C)[C@@H](O)[C@@H](C)C(=O)C(C)(C)[C@@H](O)CC(=O)O1,16.1%
20,COC(=O)[C@@H](N)CCCN=C(N)N[N+](=O)[O-],94.8%

row,SMILES,"parasite growth remaining, % of DMSO control (lower = more inhibition)"
1,C[C@]12Cc3cn[nH]c3C[C@@H]1CC[C@@H]1[C@H]2CC[C@@]2(C)[C@H]1CC[C@]2(C)O,90%
2,O=C(O)c1ccc(O)c2ncc(N3CCOCC3)cc12,37%
3,C[C@@H]1[C@H](O)[C@@H](C)C=CC=CCCC=CC=CC=CC=C[C@H](O[C@H]2O[C@@H](C)[C@H](O)[C@@H](N)[C@@H]2O)CC2O[C@](O)(C[C@@H](O)[C@H](O)CC[C@@H](O)C[C@@H](O)C[C@@H](O)CC(=O)O[C@H]1C)C[C@H](O)[C@H]2C(=O)O,103%
4,Cc1nc(-c2ccc(-c3ccc(C(=O)N4CCc5cc6c(cc54)C4(CCN(C)CC4)CO6)cc3)c(C)c2)no1,101%
5,COc1ccc(C(=O)c2c(C)n(CCN3CCOCC3)c3cc(I)ccc23)cc1,85%
6,C#C[C@]1(O)C=C[C@@H]2[C@@H]3CCC4=CC(=O)CC[C@@H]4[C@H]3CC[C@@]21CC,59.4%
7,CCNC(=O)CC1N=C(c2ccc(Cl)cc2)c2cc(OC)ccc2-n2c(C)nnc21 (stereo not given),93.8%
8,CC(=Cc1csc(C)n1)[C@@H]1C[C@H]2O[C@]2(C)CCC[C@H](C)[C@@H](O)[C@@H](C)C(=O)C(C)(C)[C@@H](O)CC(=O)O1,15.7%
9,C[C@]12COC(=O)C[C@@H]1CC[C@@H]1[C@H]2CC[C@@]2(C)[C@H]1CC[C@]2(C)O,96.6%
10,CC=C(C)C(=O)N[C@@H](c1ccccc1)[C@@H](O)C(=O)O[C@H]1C[C@@]2(O)[C@@H](OC(=O)c3ccccc3)[C@@H]3[C@]4(OC(C)=O)CO[C@@H]4C[C@H](O)[C@@]3(C)C(=O)[C@H](OC(C)=O)C(=C1C)C2(C)C,14%
11,COc1ccc(CC2NCCc3cc(OC)c(OC)cc32)cc1OC (stereo not given),85.6%
12,C[C@H]1CCCC=CC2C[C@H](O)C[C@@H]2[C@H](O)C=CC(=O)O1 (stereo not given in full),9.17%
13,C[C@@]12OC(=O)[C@]1([C@@H](O)[C@@H]1C=CCCC1)NC(=O)[C@H]2CCCl,7.57%
14,CC(C)N[C@@H]1CCn2c(=O)[nH]c3cccc(c32)[C@@H]1O,104%
15,CCN1CCN(C(=O)Cc2ccc(Nc3ncc(F)c(Nc4ccc(C(=O)Nc5ccccc5Cl)cc4)n3)cc2)CC1,7.02%
16,CCOC(=O)c1c(C(C#N)=CN)c2ccc(Cl)c(Cl)c2n1C,97.1%
17,C[C@]12CCC(=O)C(O)=C1CC[C@@H]1[C@H]3CCC(=O)[C@@]3(C)CC[C@@H]12,94.3%
18,COc1ccc(N(C(=O)Oc2c(C)cccc2C)c2ccnc(Nc3ccc(N4CCN(C)CC4)cc3)n2)c(OC)c1,6.94%
19,COC[C@H]1OC(=O)c2coc3c2[C@@]1(C)C1=C(C3=O)[C@@H]2CC[C@H](O)[C@@]2(C)C[C@@H]1OC(C)=O,83.2%
20,CCOC(=O)c1cncn1[C@H](C)c1ccccc1,98%
